Reference: PubChem BioAssay (NCATS)
Records with an inconclusive call do not appear. Values without a mark were called inactive. Activity calls are given as the source filed them. The call rests on the fitted dose curve; in most records, active means well fitted curve in the direction sought with a large enough effect; inconclusive means small, poorly fitted or top-dose-only effect, or another doubt; inactive means no such curve, though single readings can be large; an effect the other way counts as inactive or inconclusive. Square brackets hold non-standard residues; d marks the D form. Peptide text beside a SMILES is read from it. ξ: configuration not given here. ξL = CC(C)CC(N)C(=O)O
On the % scale 0 is the no-effect control and ±100 the full control effect.

Assay: Vero-766 cells viability qHTS against the NCATS CANVASS Library: Counterscreen for Zika virus inhibition assay (AID 1347394); further: nearly all actives have a fitted effect of over 60% in size; further: potency means the concentration at half of the fitted maximal effect
Settings: Vero 766 viability, CellTiter-Glo luminescence, 72 h; series mostly up to 46.1 µM; activity change, negative = cytotoxic: at the top concentration
Summary of the method: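 CellTiter Glo luminescence measured cytotoxicity after 72 h at 37C in uninfected Vero 766 cells, plated at 1000 cells/well. Compounds were applied in an 11-point series. Wells without cells defined 100% inhibition.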
With CC[C@@H](c1cc(OC)c(OC)cc1OC)[C@H](C)[C@@H](/C(C)=C/c1cc(OC)c(OC)cc1OC)c1cc(OC)c(OC)cc1OC the Potency was “inactive”.
For C/C=C/c1cc2c(c(=O)o1)C(=O)[C@@H](O)[C@H](C)O2, the “activity change, negative = cytotoxic” value was -3.81%.
For CC[C@@H](C)[C@H]1NC(=O)C(CC(C)C)NC(=O)[C@@H](CC(C)C)NC(=O)[C@H](Cc2c[nH]c3ccccc23)NC(=O)CNC(=O)[C@@H](CC(N)=O)NC1=O (stereo partly drawn) (cyclo(GW[dL][ξL][dI][dN])), the “activity change, negative = cytotoxic” value was -7.1%.
With CN1CCc2cc3c(c4c2C1(C)C(=O)c1cc(O)ccc1-4)OCO3 (stereo not drawn) the “activity change, negative = cytotoxic” value was -16.5%.
With COc1cc2c(cc1OC)[C@@H](c1ccc3c(c1)OCO3)C(C)[C@@H](C)C2=O (stereo partly drawn) the “activity change, negative = cytotoxic” value was -23.5%.
In the case of COC(=O)[C@@]1(C)CCC[C@]2(C)c3cc(OC)ccc3CC[C@@H]12, the “activity change, negative = cytotoxic” value is reported as -21%.
For COc1cc2ccc(=O)oc2c(O)c1O[C@@H]1O[C@H](CO)[C@@H](O)[C@H](O)[C@H]1O, the “activity change, negative = cytotoxic” value was -11.6% [at 27.5 µM].
For CC1=C(C)C(=O)OC(C(C)C2(O)CCC3C4C5OC5C5(O)CC=CC(=O)C5(C)C4CCC32C)C1 (stereo not drawn), the “activity change, negative = cytotoxic” value was -3.4%.
In the case of C[C@H](CCC(O)C(C)(O)CO)[C@@]1(O)CC[C@@]2(C)C3=C(CC[C@@]21C)[C@@]1(C)CCC(OC(=O)CCC(=O)O)C(C)(C)[C@@H]1CC3 (stereo partly drawn), the Potency is reported as 29.5 µM (active).
In the case of COc1cc(C2C3=C(Cc4cc5c(cc42)OCO5)C(=O)OC3)cc(OC)c1OC (stereo not drawn), the Potency is reported as 0.186 µM (active).
In the case of CO[C@@H]1[C@H](O)[C@@H](C)O[C@@H](OC[C@@H]2C(C)OC(=O)/C=C/[C@H](C)C(O[C@@H]3O[C@H](C)CC4(OC(=O)O[C@@H]4C)C3O)[C@@H](C)CC(C)C(=O)/C=C/[C@H]3OC23)[C@@H]1OC (stereo partly drawn), the “activity change, negative = cytotoxic” value is reported as 12.2%.
With C=C[C@@](C)(O)CC[C@@H]1[C@@]2(C)CCCC(C)(C)[C@@H]2CC[C@@]1(C)O the “activity change, negative = cytotoxic” value was -22.1%.
With C=C1C(=O)O[C@H]2[C@H]1CCC(C)=C1CC[C@@](C)(O)[C@@H]12 the “activity change, negative = cytotoxic” value was -19%.
With C/C(=C\[C@H](C)C(=O)/C=C/CC1CC(=O)NC(=O)C1)[C@@H]1OC(=O)CCCC/C=C/[C@H](O)[C@@H](O)[C@@H]1C the “activity change, negative = cytotoxic” value was 10.3%.
In the case of C[C@H](c1cnc(N)[nH]1)c1ccc(O)c2[nH]cc(-c3cnc(-c4c[nH]c5ccccc45)c(=O)[nH]3)c12, the “activity change, negative = cytotoxic” value is reported as 0.48%.
In the case of CC[C@@H]1[C@H](C)[C@H](c2cc(OC)c(OC)cc2OC)[C@@H](C)[C@H](c2cc(OC)c(OC)cc2OC)[C@]12C=C(OC)C(=O)C=C2OC, the Potency is reported as 20.9 µM (active).

Assay: qHTS for inhibitors of Wild type Zika virus screened against the NCATS CANVASS Library (AID 1347396);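 further: ATP luminescence of surviving cells so rescue from viral cell killing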
Settings: Vero cells, Zika virus CPE, CellTiter-Glo, 72 h; series mostly up to 45.9 µM; activity change, negative = antiviral: at the top concentration
Summary of the method: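 Using ATP-based luminescence (CellTiter Glo), this screen scores rescue of Vero 766 cells from wild-type Zika killing at 72 h post-infection. Compounds are tested in a concentration series.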
In the case of O[C@H]1C=C2[C@H]3CN(Cc4cc5c(cc43)OCO5)[C@H]2C[C@@H]1O, the “activity change, negative = antiviral” value is reported as 28.8%.
In the case of CC[C@@H](c1cc(OC)c(OC)cc1OC)[C@H](C)[C@@H](/C(C)=C/c1cc(OC)c(OC)cc1OC)c1cc(OC)c(OC)cc1OC, the outcome is reported as “inactive”.
With CC[C@@H](C)[C@H]1NC(=O)C(CC(C)C)NC(=O)[C@@H](CC(C)C)NC(=O)[C@H](Cc2c[nH]c3ccccc23)NC(=O)CNC(=O)[C@@H](CC(N)=O)NC1=O (stereo partly drawn) (cyclo(GW[dL][ξL][dI][dN])) the “activity change, negative = antiviral” value was -19.8%.
With CN1CCc2cc3c(c4c2C1(C)C(=O)c1cc(O)ccc1-4)OCO3 (stereo not drawn) the “activity change, negative = antiviral” value was 6.03%.
With CC(C)[C@@H]1CC(=O)c2coc3c2[C@H]1C[C@@H](C)C3=O the “activity change, negative = antiviral” value was 9.32%.
In the case of COc1cc2oc3ccccc3c(=O)c2cc1OC, the “activity change, negative = antiviral” value is reported as -22.1% [at 91 µM].
For COC(=O)[C@@]1(C)CCC[C@]2(C)c3cc(OC)ccc3CC[C@@H]12, the “activity change, negative = antiviral” value was -10.8%.
In the case of COc1cc2ccc(=O)oc2c(O)c1O[C@@H]1O[C@H](CO)[C@@H](O)[C@H](O)[C@H]1O, the “activity change, negative = antiviral” value is reported as -10.9% [at 27.4 µM].
With O=C1CCC(=O)N(O)CCCCCNC(=O)CCC(=O)N(O)CCCCCNC(=O)CCC(=O)N(O)CCCCCN1 the “activity change, negative = antiviral” value was -1.42%.
For CC1=C(C)C(=O)OC(C(C)C2(O)CCC3C4C5OC5C5(O)CC=CC(=O)C5(C)C4CCC32C)C1 (stereo not drawn), the “activity change, negative = antiviral” value was -23.4%.
In the case of CO[C@@H]1[C@H](O)[C@@H](C)O[C@@H](OC[C@@H]2C(C)OC(=O)/C=C/[C@H](C)C(O[C@@H]3O[C@H](C)CC4(OC(=O)O[C@@H]4C)C3O)[C@@H](C)CC(C)C(=O)/C=C/[C@H]3OC23)[C@@H]1OC (stereo partly drawn), the “activity change, negative = antiviral” value is reported as 2.65%.
With COc1ccc([C@@H]2c3cc4c(cc3C(=O)[C@H](C)C2C)OCO4)cc1OC (stereo partly drawn) the “activity change, negative = antiviral” value was -22.5%.
In the case of C/C(=C\[C@H](C)C(=O)C[C@H](O)CC1CC(=O)NC(=O)C1)[C@@H]1OC(=O)CCCC/C=C/[C@@H](O)C[C@@H]1C, the “activity change, negative = antiviral” value is reported as 71.4%.
With C=C1C(=O)O[C@H]2[C@H]1CCC(C)=C1CC[C@@](C)(O)[C@@H]12 the “activity change, negative = antiviral” value was 15%.
With C/C(=C\[C@H](C)C(=O)/C=C/CC1CC(=O)NC(=O)C1)[C@@H]1OC(=O)CCCC/C=C/[C@H](O)[C@@H](O)[C@@H]1C the “activity change, negative = antiviral” value was 15.9%.
With C[C@H](c1cnc(N)[nH]1)c1ccc(O)c2[nH]cc(-c3cnc(-c4c[nH]c5ccccc45)c(=O)[nH]3)c12 the “activity change, negative = antiviral” value was 4.25%.
For COc1ccc([C@@H]2c3cc4c(cc3C[C@H](C)C2C)OCO4)cc1OC (stereo partly drawn), the “activity change, negative = antiviral” value was 70.9%.

Assay: Viability qHTS for inhibitors of the SERCaMP assay screened against the NCATS CANVASS Library (AID 1347400); further: nearly all actives have a fitted effect of over 70% in size; further: potency means the concentration at half of the fitted maximal effect
Settings: SH-SY5Y SERCaMP cells viability, CellTiter-Glo, 48 h; series mostly up to 92.2 µM; activity change, negative = cytotoxicity: at the top concentration
Summary of the method: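 CellTiter-Glo luminescence readout after 48 h compound exposure (11-pnt qHTS series) of SH-SY5Y-GLuc SERCaMP MJH297 cells seeded at 1000 cells/well; bortezomib positive control.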
In the case of CC[C@@H](c1cc(OC)c(OC)cc1OC)[C@H](C)[C@@H](/C(C)=C/c1cc(OC)c(OC)cc1OC)c1cc(OC)c(OC)cc1OC, the Potency is reported as “inactive”.
With C/C=C/c1cc2c(c(=O)o1)C(=O)[C@@H](O)[C@H](C)O2 the Potency was 34 µM (active).
With COc1cc2c(cc1OC)[C@@H](c1ccc3c(c1)OCO3)C(C)[C@@H](C)C2=O (stereo partly drawn) the “activity change, negative = cytotoxicity” value was 16.8%.
For COc1cc2oc3ccccc3c(=O)c2cc1OC, the “activity change, negative = cytotoxicity” value was -16.8% [at 183 µM].
In the case of COC(=O)[C@@]1(C)CCC[C@]2(C)c3cc(OC)ccc3CC[C@@H]12, the “activity change, negative = cytotoxicity” value is reported as 10.1%.
For COc1cc2ccc(=O)oc2c(O)c1O[C@@H]1O[C@H](CO)[C@@H](O)[C@H](O)[C@H]1O, the “activity change, negative = cytotoxicity” value was 7.29% [at 55.1 µM].
For C=C1C[C@H]2O[C@@H]3[C@@H]4[C@H](CC[C@@](C)(O)[C@@H]42)[C@H](C)COC3(C)[C@@H](OC(=O)CCCCCCC)C[C@H]1O (stereo partly drawn), the “activity change, negative = cytotoxicity” value was -22.7%.
In the case of C[C@H](CCC(O)C(C)(O)CO)[C@@]1(O)CC[C@@]2(C)C3=C(CC[C@@]21C)[C@@]1(C)CCC(OC(=O)CCC(=O)O)C(C)(C)[C@@H]1CC3 (stereo partly drawn), the “activity change, negative = cytotoxicity” value is reported as 19.6%.
With COc1cc(C2C3=C(Cc4cc5c(cc42)OCO5)C(=O)OC3)cc(OC)c1OC (stereo not drawn) the Potency was 0.0604 µM (active).
In the case of CO[C@@H]1[C@H](O)[C@@H](C)O[C@@H](OC[C@@H]2C(C)OC(=O)/C=C/[C@H](C)C(O[C@@H]3O[C@H](C)CC4(OC(=O)O[C@@H]4C)C3O)[C@@H](C)CC(C)C(=O)/C=C/[C@H]3OC23)[C@@H]1OC (stereo partly drawn), the Potency is reported as 42.8 µM (active).
With C=C[C@@](C)(O)CC[C@@H]1[C@@]2(C)CCCC(C)(C)[C@@H]2CC[C@@]1(C)O the “activity change, negative = cytotoxicity” value was -5.89%.
In the case of CC1=C[C@H]2[C@H]3C(=O)C(c4ccc(O)cc4)=C[C@@]3(c3ccc(O)cc3)[C@@H]1C(=O)[C@]2(C)O, the Potency is reported as 0.48 µM (active).
With C=C1C(=O)O[C@H]2[C@H]1CCC(C)=C1CC[C@@](C)(O)[C@@H]12 the Potency was 42.8 µM (active).
For C[C@H](c1cnc(N)[nH]1)c1ccc(O)c2[nH]cc(-c3cnc(-c4c[nH]c5ccccc45)c(=O)[nH]3)c12, the “activity change, negative = cytotoxicity” value was -15.5%.
For COc1ccc([C@@H]2c3cc4c(cc3C[C@H](C)C2C)OCO4)cc1OC (stereo partly drawn), the Potency was 27 µM (active).
